# Screening results as filed in PubChem BioAssay.
# Hits are enriched below; roughly 8% of the tested compounds scored in any of these assays.
# MCF10A rereplic – DNA re-replication induction in MCF 10a cells; 2.9% of 350,000 active; MCF 10A DNA re-replication, Hoechst nuclear intensity, 48 h; AID 624296; Potency, µM (series often up to 46.1 µM), for the others: at the top dose activity, positive = re-replication, actives largely listed as activators; further: % of control where 0% means no effect; nearly all actives have a fitted effect of over 50% in size
# HT1080 IDH1KD tx – HT-1080 IDH1 knockdown cell toxicity (counter line); Potency, µM (series often up to 46.1 µM), for inactives: at the top dose activity, negative = toxicity, most hits filed as cytotoxic; 2% of 360,000 active; HT-1080 IDH1 knockdown viability, ATP luminescence, 48 h;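 further: 0% = DMSO wells and -100% = cell-free medium wells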
#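 IDH1KD HT-1080 cells, 750/well, RPMI + 5% FBS; compound pinned after 2 h settling; 48 h, 37 °C; CellTiter-Glo luminescence; % activity normalised to DMSO and no-cell wells; curves fitted, classed by r2 and efficacy.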
# KB-V1 MDR tox – KB-V1 MDR subline cytotoxicity. KB-V1 MDR cells viability, CellTiter-Glo, 72 h. Potency, µM (doses to about 46.1 µM), most hits filed as cytotoxic. 3.4% of 400,000 active; further: on the % scale 0 is the no-effect control and ±100 the full control effect; nearly all actives have a fitted effect of over 60% in size
#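 Readout: CellTiter-Glo luminescence, 10 min after addition. Cells: KB-V1 MDR subline, 72 h at 37 degrees C with compound. Analysis: corrected, normalized data fitted to concentration-effect curves.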
# KB-3-1 cytotox – kills parental KB-3-1 adenocarcinoma cells. KB-3-1 viability, CellTiter-Glo ATP luminescence, 72 h. Potency, µM (highest dose often 46.1 µM), hits mostly cytotoxic. 1.4% of 400,000 active. AID 1347075; further: on the % scale 0 is the no-effect control and ±100 the full control effect; nearly all actives have a fitted effect of over 60% in size
#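 Parental KB-3-1 adenocarcinoma cells in phenol-red-free DMEM with 10% FBS were pin-treated with compounds at several concentrations, incubated 72 h at 37 °C, and viability read by CellTiter-Glo luminescence; concentration-effect curves were fitted after normalization.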
# SW480 rerep – induces DNA re-replication in SW480 colon adenocarcinoma cells | SW480 DNA re-replication, Hoechst DNA content imaging, 48 h | Potency, µM (doses to about 46.1 µM), for the others: top-dose re-replication activation, hits mostly activators | 1.8% of 340,000 active | AID 624297; further: % of control where 0% means no effect; nearly all actives have a fitted effect of over 55% in size
#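 Per well, 250 cells were exposed to pinned compound for 48 hr. Nuclear DNA was visualised with Hoechst (40 min, 37 C) and total object intensity recorded by fluorescence scanning.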
# HT1080-NT tox – kills 2HG-producing HT-1080-NT fibrosarcoma cells | HT-1080-NT fibrosarcoma viability, CellTiter-Glo ATP luminescence, 48 h | Potency, µM (highest dose often 46.1 µM), for inactives: at the top dose activity, negative = less viability, hits mostly cytotoxic | 1.6% of 360,000 active;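 further: NT is the 2HG producing partner of a matched IDH1 knockdown line; 0% = DMSO-treated cells and -100% = media-only wells without cells; nearly all actives have a fitted effect of over 55% in size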
#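 Read-out is CellTiter-Glo luminescence after 10 minutes at room temperature, following 48 hours' compound treatment of HT-1080-NT cells (750 cells/well, RPMI, 5% FBS, 37 degrees C).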
# Starred values were filed as active, the others as inactive; i = inactive; ? = inconclusive; nt = no result shown; [ ] = remark or other dose. The call rests on the fitted dose curve; in most records, active means well fitted curve in the direction sought with a large enough effect; inconclusive means small, poorly fitted or top-dose-only effect, or another doubt; inactive means no such curve, though single readings can be large; an effect the other way counts as inactive or inconclusive. Potency means the concentration at half of the fitted maximal effect.
SMILES,MCF10A rereplic,HT1080 IDH1KD tx,KB-V1 MDR tox,KB-3-1 cytotox,SW480 rerep,HT1080-NT tox
CCc1cc(C(=O)OCC(=O)N2CCC(c3ccccc3)=N2)sc1C,6%,19%,i,i,0%,18%
COc1ccc(C(C(=O)NC(C)(C)C)N(C(=O)CCC(=O)Nc2cc(C)on2)c2cc(C)cc(C)c2)cc1 (stereo not given),11%,-6%,15µM*,i,-2%,-19%
c1ccc(-c2c(-c3ccccc3)n(Cc3ccco3)c3ncnc(NCCCn4ccnc4)c23)cc1,?,18µM*,?,?,26%,18µM*
COc1cc(NC(=O)COc2ccc(Cl)cc2)ccc1NC(=O)C(C)C,-15%,-3%,i,i,30%,-2%
Cc1ccc(NC(=O)CN(C)C(=O)COC(=O)CNS(=O)(=O)c2ccc(F)c(F)c2F)cc1,3%,-3%,i,i,-15%,-6%
Cc1ccc(C(=O)Nc2ccc3c(c2)N(C)C(=O)c2ccccc2S3)cc1F,nt,nt,6.5µM*,8.2µM*,nt,nt
Cc1[nH]c2ccccc2c1C=NNC(=O)c1cc(-c2cccnc2)nc2ccccc12,?,-5%,i,i,-15%,-1%
CCCCn1c(SCC(=O)c2ccccc2)nc2c(sc3ccccc32)c1=O,nt,nt,i,i,nt,nt
CN1/C(=C\C(=O)CSc2nnc(N)s2)C(C)(C)c2ccccc21,?,-23%,i,i,-3%,0%
Fc1ccc(C2CC(c3cccs3)=NN2C(=S)Nc2ccccc2)cc1 (stereo not given),5%,-4%,21µM*,i,-114%,7%
CCC(=O)Nc1ccc(N2CCCCC2)c(C(=O)Nc2ccccc2C)c1,3%,0%,12µM*,i,-6%,7%
COc1ccc2cc(C(=O)C3CCCN(Cc4cnc(C)s4)C3)ccc2c1 (stereo not given),7%,-26%,9.2µM*,?,?,?
CCn1c(SCc2ccc(F)cc2)nnc1-c1nn(-c2ccccc2)ccc1=O,20%,0%,i,i,-7%,-2%
COc1ccc(/C=N/Nc2nc(Nc3ccccc3)nc(N3CCCC3)n2)cc1[N+](=O)[O-],?,?,?,i,18µM*,15µM*
O=c1[nH]cnc2c1sc1nc3c(c(-c4ccc(Cl)cc4)c12)CCC3,-8%,2%,?,i,-7%,0%
O=C(CSc1nnc(-c2ccccc2)n1-c1ccccc1)N1c2ccccc2Sc2ccccc21,15%,8%,i,i,-1%,10%
Cc1ccccc1NC(=O)/C(C#N)=C/c1ccc(Cl)cc1Cl,nt,nt,i,i,nt,nt
O=C(c1ccncc1)c1ccc(N2CCN(C3CC(=O)N(Cc4cccs4)C3=O)CC2)cc1 (stereo not given),-2%,-28%,i,?,-6%,12µM*
CSc1ccc(CNC(=O)CCn2ccc3cc(S(=O)(=O)N4CCCC4)ccc32)cc1,0%,-13%,?,?,?,-20%
Cc1ccc(C(=O)CSc2nnc(-c3ccco3)o2)o1,-3%,0%,i,i,-2%,-10%
O=C(c1[nH]c(C(F)(F)F)nc1-c1ccccc1)N1CCN(c2ccccc2)CC1,nt,2.1µM*,?,6.5µM*,nt,?
CCCNC(=O)C1CCC(Cn2c(=O)c3sccc3n(CC(=O)N3CCCC3)c2=O)CC1 (stereo not given),nt,nt,i,i,nt,nt
CCOc1cc(/C=C/C(=O)c2ccc(OC)c(CN3CCOCC3)c2)cc(Br)c1O,?,23µM*,?,?,?,?
O=C(NC1CCCCC1)N1CCN(CCc2ccccc2)CC1,?,4%,18µM*,i,0%,5%
COc1cccc(C(=O)/C=C/Nc2cc(C)ccc2O)c1,100%,?,?,i,18µM*,-11%
SMILES,MCF10A rereplic,HT1080 IDH1KD tx,KB-V1 MDR tox,KB-3-1 cytotox,SW480 rerep,HT1080-NT tox
COC(=O)c1c(C)oc2ccc(N(C(=O)c3ccncc3)S(=O)(=O)c3ccc(C)cc3)cc12,?,2.6µM*,1.6µM*,5.2µM*,6.5µM*,2.6µM*
O=C1C=CC(=O)N1c1ccc(O)cc1,10µM*,-7%,?,i,21µM*,-2%
COc1ccc(OC)c(C2=Nn3c(nnc3-c3cc(C)[nH]n3)SC2)c1,4%,-14%,?,i,-13%,-22%
CC(CCc1ccc(O)cc1)NC(c1ccccc1)c1ccc(Cl)cc1 (stereo not given),16µM*,7.3µM*,i,i,?,10µM*
CC(=O)Nc1ccc(NC(=O)Cc2ccc(-c3ccccc3)cc2)cc1,8%,0%,i,i,-2%,9%
COc1ccc(CC(=O)Nc2ccccc2N2CCCC2)cc1,-1%,11%,i,i,?,13%
CC(C)Sc1nc(N2CCOCC2)c2c(c1C#N)CC(C)(C)SC2,?,-3%,6.5µM*,?,-6%,-2%
COc1cc2c(NC3CCN(C)CC3)nc(N3CCCN(C)CC3)nc2cc1O,nt,10%,nt,nt,nt,-2%
CC(C)C[C@H]1CN([C@@H](Cc2ccccc2)CN2CCC[C@@H]2CN2C(=O)C(=O)NC[C@@H]2Cc2ccccc2)C(=O)C(=O)N1CC1CCCCC1,nt,16µM*,i,?,nt,?
COc1ccc(-c2nn(-c3ccccc3)cc2/C=N/O)cc1OC,16µM*,-1%,i,i,?,-10%
COC(=O)c1sc2ccccc2c1-n1cccc1C(=O)C(=O)Nc1ccc(Cl)cc1,2%,0%,12µM*,?,5%,-2%
COc1ccc(-c2cc(C(=O)N/N=C/c3ccc(OC)c(COCC(F)(F)C(F)F)c3)c3ccccc3n2)c(OC)c1,23µM*,2%,i,i,17%,-2%
C(=N\Nc1nc2ccccc2[nH]1)/c1ccc2ncccc2c1,?,0.73µM*,?,1µM*,-51%,0.65µM*
C=CCn1cnc2c(c1=O)c1nc3ccccc3nc1n2/N=C/c1cccc(OC)c1OC,1%,?,23µM*,i,-1%,16%
c1ccc(Cn2ncc3c(NCc4ccco4)ncnc32)cc1,-6%,-2%[9.24 µM],i,i,5%,?
Cc1ccc(-n2nc3c(N4CCC(C(=O)NC5CCC(C)CC5)CC4)nnc(C)c3c2C)cc1 (stereo not given),nt,nt,i,i,nt,nt
N#CC1(c2ccc(NC(=O)c3ccccc3F)cc2)CCCC1,14%,-6%,23µM*,?,2%,-7%
O=C(Nc1ccc2c(c1)OCO2)c1csc([C@@H]2O[C@H](CO)[C@H](O)[C@H](O)[C@H]2O)n1,nt,9%,i,i,nt,-1%
Cc1[nH]c2ccccc2c1C(=O)COC(=O)c1ccccc1O,1%,-1%,i,i,1%,-1%
CC(=O)N(Cc1ccc(Br)cc1)c1cccc(C)c1C,?,?,i,i,?,?
CC(=O)C1=C(O)C(=O)N(c2ccc(Br)cn2)C1c1ccccc1F (stereo not given),4%,-1%,?,i,1%[9.22 µM],2%
